Source: the supplement of paper PMC3334620
Over roughly 33,000 sequences, “E-score (-0.5 to 0.5)” has its median near -0.0034; the highest 2% begin near 0.25. The sample holds the highest values, similar sequences and a random draw of the others, so the mix is not that of the screen.

biological target: T1, Yap3 (UniProt P38749); assay: PBM E-score (8-mer binding enrichment) (E-score (-0.5 to 0.5)); higher = stronger / more preferred TF binding; details: protein concentration: 100 nM; construct: GST-full length
T1 sequence: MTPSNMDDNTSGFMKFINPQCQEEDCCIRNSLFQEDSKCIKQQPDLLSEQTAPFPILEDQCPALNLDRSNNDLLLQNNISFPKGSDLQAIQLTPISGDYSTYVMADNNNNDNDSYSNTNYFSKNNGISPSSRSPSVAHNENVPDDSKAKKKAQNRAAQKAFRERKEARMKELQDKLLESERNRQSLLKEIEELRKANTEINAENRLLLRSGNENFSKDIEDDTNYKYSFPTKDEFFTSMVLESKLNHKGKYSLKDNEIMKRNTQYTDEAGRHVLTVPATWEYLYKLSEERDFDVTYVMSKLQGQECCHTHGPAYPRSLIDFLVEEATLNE
Procedure: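 Universal 'all 10-mer' protein binding microarrays (Agilent AMADID 015681) probed with GST-tagged S. cerevisiae TFs (full-length or DBD) made by in vitro transcription/translation (PURExpress), about 100-200 nM. Bound TF was detected with fluorescent anti-GST. Each ungapped 8-mer (which stands for itself and its reverse complement) is scored by the PBM enrichment score (E-score), a modified Wilcoxon-Mann-Whitney statistic from -0.5 to +0.5, computed with the Universal PBM Analysis Suite. Scale: above 0.35 generally sequence-specific binding.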

Compared with GAGTAATC, CAGTAATC is lower in “PBM E-score” value: 0.103 for the first, 0.0876 for the second.

Going from CAGTAATG to GAGTAATA, the “PBM E-score” value rises from 0.0685 to 0.273.

Compared with CAGTAATA, AAGTAATA is lower in “PBM E-score” value: 0.307 for the first, 0.158 for the second.

First: CATAGGCA
Second: AGTCGACG
The “PBM E-score” value of the first is lower: -0.0267 for the first, 0.23 for the second.

Compared with ACCACCAC, CACAGGCA is higher in “PBM E-score” value: -0.00648 for the first, 0.0714 for the second.

Compared with AGACTGTC, CTTGAAAC is higher in “PBM E-score” value: -0.163 for the first, 0.177 for the second.

Compared with CCGGCCAG, CCACATAC is higher in “PBM E-score” value: -0.181 for the first, 0.249 for the second.

Compared with ATATTTTG, CTATTTTA is higher in “PBM E-score” value: 0.157 for the first, 0.251 for the second.

Compared with ACATTTTA, CCATTTTA is lower in “PBM E-score” value: 0.259 for the first, 0.222 for the second.

Going from ATATTTTA to GCATTTTA, the “PBM E-score” value falls from 0.273 to 0.227.

Going from GTATTTGA to GTATTTTA, the “PBM E-score” value falls from 0.137 to 0.0831.

Going from CTATTTGA to ATATTTGA, the “PBM E-score” value falls from 0.27 to 0.149.

Compared with ATATTTTC, CTATTTTC is lower in “PBM E-score” value: 0.261 for the first, 0.114 for the second.

First: CACGGCCG
Second: CTACTCTA
The “PBM E-score” value of the first is lower: -0.0612 for the first, 0.148 for the second.

First: AAAGGGCG
Second: AGTAGTGG
The “PBM E-score” value of the first is lower: -0.0936 for the first, 0.0946 for the second.

Compared with ATCTGCGG, ATCTATAA is higher in “PBM E-score” value: -0.0331 for the first, 0.0384 for the second.

First: CTACTAGC
Second: TAAGTAGA
The “PBM E-score” value of the first is lower: 0.097 for the first, 0.109 for the second.

First: AGATGACG
Second: CTGTGGCC
The “PBM E-score” value of the first is higher: 0.108 for the first, -0.361 for the second.

Going from CTGTTCAA to AGGTCGAT, the “PBM E-score” value rises from 0.0116 to 0.167.

Compared with GCCGATCA, ATATTTAC is higher in “PBM E-score” value: 0.00289 for the first, 0.208 for the second.

First: ATATTTAA
Second: CTATTTAA
The “PBM E-score” value of the first is higher: 0.339 for the first, 0.0559 for the second.

Going from GTAACAGA to CTTATTCA, the “PBM E-score” value rises from 0.105 to 0.106.

Going from ATTATTCA to ATTATTCC, the “PBM E-score” value falls from 0.277 to 0.248.

Compared with ACTATTCG, GTTATTCA is lower in “PBM E-score” value: 0.231 for the first, 0.193 for the second.

First: ATTATTCG
Second: ATACCCAG
The “PBM E-score” value of the first is higher: 0.274 for the first, -0.0813 for the second.

Compared with GCCAATTA, ATCAATTG is lower in “PBM E-score” value: 0.193 for the first, 0.159 for the second.

Compared with AACAATTG, AACAATTC is higher in “PBM E-score” value: -0.0238 for the first, 0.106 for the second.

First: ACCAATTA
Second: AACAATTA
The “PBM E-score” value of the first is lower: 0.274 for the first, 0.323 for the second.

Compared with ACCAATTG, ATCAATTC is lower in “PBM E-score” value: -0.0264 for the first, -0.0493 for the second.

Compared with ATCAATTA, CGTAGCTA is lower in “PBM E-score” value: 0.318 for the first, -0.05 for the second.

Going from GGAGCAAA to CATAGCAC, the “PBM E-score” value rises from 0.016 to 0.0592.

Compared with ACACCACA, AGCCTCAT is lower in “PBM E-score” value: 0.0359 for the first, -0.158 for the second.

First: ACAAGGGG
Second: ATTAGATG
The “PBM E-score” value of the first is lower: -0.193 for the first, 0.261 for the second.

First: ATTAGATA
Second: ATTAGATC
The “PBM E-score” value of the first is higher: 0.178 for the first, 0.0781 for the second.

First: TCTTCAAA
Second: ACTGCCAG
The “PBM E-score” value of the first is higher: 0.0414 for the first, -0.0114 for the second.

Going from GAATTATA to AAATTATA, the “PBM E-score” value rises from 0.237 to 0.249.

First: GAATTAGA
Second: CAATTAGA
The “PBM E-score” value of the first is higher: 0.136 for the first, 0.0631 for the second.

Going from CAATTATC to TAATTAGA, the “PBM E-score” value rises from 0.273 to 0.291.

Going from TAATTATA to CAATTATA, the “PBM E-score” value falls from 0.285 to 0.167.

First: CAATTATG
Second: CTACCATA
The “PBM E-score” value of the first is higher: 0.214 for the first, 0.152 for the second.

Going from CCGTGAAG to ATACCATA, the “PBM E-score” value rises from -0.167 to 0.241.

Compared with CTAGATCC, GCGAAGGA is lower in “PBM E-score” value: -0.0756 for the first, -0.201 for the second.

First: AACGAGGA
Second: GACTAACA
The “PBM E-score” value of the first is lower: 0.0742 for the first, 0.142 for the second.

Compared with TAATACTA, TAATACAA is lower in “PBM E-score” value: 0.367 for the first, 0.279 for the second.

First: AACTAATA
Second: AAATACAA
The “PBM E-score” value of the first is higher: 0.342 for the first, 0.197 for the second.

First: GACTAATC
Second: GACTAATA
The “PBM E-score” value of the first is lower: 0.175 for the first, 0.326 for the second.

First: AAATACTA
Second: AACTAATT
The “PBM E-score” value of the first is lower: 0.141 for the first, 0.149 for the second.

Going from CAATACAA to AACTAATG, the “PBM E-score” value rises from 0.187 to 0.23.

Compared with CAATACTA, CAAATCTC is higher in “PBM E-score” value: 0.0409 for the first, 0.0919 for the second.

Going from TACAGCTA to GCATGACC, the “PBM E-score” value falls from -0.115 to -0.158.

Compared with TCCTTCAA, CCCTTGAC is lower in “PBM E-score” value: 0.026 for the first, -0.0534 for the second.

Going from CGACAGGA to AAGTAACC, the “PBM E-score” value falls from 0.0296 to 0.0184.

Going from ACCTAGAC to GAGACGGC, the “PBM E-score” value rises from -0.229 to -0.138.

Compared with GAAAGATC, ATCCAGTG is higher in “PBM E-score” value: -0.0498 for the first, 0.0972 for the second.

In the case of ACTCCAAT, the “PBM E-score” value is reported as 0.0453.
